Activity calls are given as the source filed them. How the source made its calls: active means hit-call score of the fitted dose curve at least 0.9, where 1 is the maximum; inactive means score below 0.9.
Key:
[1] = ATG_CRE_CIS: Attagene CIS-FACTORIAL HepG2 Assay for human cAMP Responsive Element (CRE) binding protein 3 (AID 2282926); conditions: HepG2 CRE cis-reporter, Attagene multiplexed mRNA; actives raise or lower the signal
Method in brief: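 We dosed HepG2 cells bearing multiple cis-promoter reporter units for 24 h and measured reporter mRNA by RT-PCR with capillary electrophoresis detection. Bidirectional concentration-response fitting used DMSO as negative control.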

[2] = target: CCAAT/enhancer-binding protein beta (Homo sapiens) (UniProt P17676); test: ATG_C_EBP_CIS: Attagene CIS-FACTORIAL HepG2 Assay for human CCAAT/Enhancer Binding Protein (C/EBP) beta (AID 2282927); conditions: HepG2 Attagene cis-factorial transcription factor reporter; actives raise or lower the signal
Chain of CCAAT/enhancer-binding protein beta (Homo sapiens) (P17676 whole entry, looked up): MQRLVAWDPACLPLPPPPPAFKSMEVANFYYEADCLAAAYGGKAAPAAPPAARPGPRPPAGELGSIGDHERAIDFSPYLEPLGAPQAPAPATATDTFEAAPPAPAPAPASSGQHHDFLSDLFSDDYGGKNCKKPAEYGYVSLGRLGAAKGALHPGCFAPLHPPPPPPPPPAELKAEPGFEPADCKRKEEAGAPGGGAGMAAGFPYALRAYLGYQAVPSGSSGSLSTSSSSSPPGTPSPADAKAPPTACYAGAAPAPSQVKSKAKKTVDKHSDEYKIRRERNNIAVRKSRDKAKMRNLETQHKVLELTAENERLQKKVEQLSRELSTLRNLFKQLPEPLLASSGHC
Method in brief: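 Transiently transfected HepG2 (MRTU library, endogenous TF-driven promoters); 24 h dosing; total RNA → oligo(dT) RT → PCR → 6-FAM primer extension → HpaI digest → CE; fit bidirectionally vs DMSO.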

[3] = ATG_CMV_CIS: Attagene CIS-FACTORIAL HepG2 Assay for human CMV (Internal Marker) (AID 2282928); conditions: HepG2 CMV promoter reporter, transcription factor profiling; actives raise or lower the signal;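 further: endpoint acts as a background internal control marker rather than a target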
Method in brief: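 CMV internal-marker background readout in transiently transfected HepG2 cells bearing cis-regulated reporter units. Reporter mRNA is measured 24 h after dosing by RT-PCR and capillary electrophoresis, with bidirectional fitting against DMSO.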

[4] = ATG_DR4_LXR_CIS: Attagene CIS-FACTORIAL HepG2 Assay for human Liver X Receptor (LXR), DR4 submotif (AID 2282929); conditions: HepG2 Attagene DR4 cis-reporter, mRNA transcription; actives raise or lower the signal
Method in brief: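 HepG2 cells were transiently transfected with multiple cis-regulated reporter units and dosed for 24 hours. The DR4 reporter mRNA was quantified by RT-PCR, 6-FAM labelling and capillary electrophoresis. Bidirectional fits used DMSO as baseline.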

[5] = target: Aryl hydrocarbon receptor (Homo sapiens) (UniProt P35869); test: ATG_Ahr_CIS: Attagene CIS-FACTORIAL HepG2 Assay for human Aryl Hydrocarbon Receptor (Ahr) (AID 2282930); conditions: HepG2 AhR cis-factorial reporter transcription; actives raise or lower the signal
Chain of Aryl hydrocarbon receptor (Homo sapiens) (P35869 whole entry, looked up): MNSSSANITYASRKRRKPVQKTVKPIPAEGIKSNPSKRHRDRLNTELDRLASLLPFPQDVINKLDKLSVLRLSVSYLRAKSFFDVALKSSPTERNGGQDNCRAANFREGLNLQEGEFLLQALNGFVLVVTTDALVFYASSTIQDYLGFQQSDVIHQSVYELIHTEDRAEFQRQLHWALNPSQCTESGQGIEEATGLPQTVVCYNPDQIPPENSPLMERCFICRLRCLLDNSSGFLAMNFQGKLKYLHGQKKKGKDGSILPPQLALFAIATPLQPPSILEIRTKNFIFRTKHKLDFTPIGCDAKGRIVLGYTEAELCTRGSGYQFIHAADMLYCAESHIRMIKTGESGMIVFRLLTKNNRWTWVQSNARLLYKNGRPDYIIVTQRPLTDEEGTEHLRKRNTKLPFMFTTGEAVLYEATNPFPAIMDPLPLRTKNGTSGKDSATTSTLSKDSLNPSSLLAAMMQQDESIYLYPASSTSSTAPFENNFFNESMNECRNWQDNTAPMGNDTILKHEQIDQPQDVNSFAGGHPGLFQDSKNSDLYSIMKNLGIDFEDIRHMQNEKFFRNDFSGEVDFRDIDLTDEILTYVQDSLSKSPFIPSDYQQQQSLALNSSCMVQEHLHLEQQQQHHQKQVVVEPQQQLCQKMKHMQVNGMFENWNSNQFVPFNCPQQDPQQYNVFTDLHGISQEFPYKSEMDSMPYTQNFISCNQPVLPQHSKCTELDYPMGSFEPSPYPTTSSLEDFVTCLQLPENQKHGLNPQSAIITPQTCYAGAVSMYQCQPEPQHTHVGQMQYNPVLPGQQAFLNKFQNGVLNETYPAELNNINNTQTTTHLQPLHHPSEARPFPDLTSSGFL
Method in brief: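 Read-out: reporter mRNA quantified by RT-PCR with fluorescent primer extension and capillary electrophoresis. Human HepG2 liver cells carried transfected cis-promoter reporter units and were exposed to chemical for 24 h; gain or loss fitted relative to DMSO.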

[6] = ATG_AP_1_CIS: Attagene CIS-FACTORIAL HepG2 Assay for human Activator Protein 1 (AP-1) (AID 2282931); conditions: HepG2 Attagene cis-factorial AP-1 reporter mRNA; actives raise or lower the signal
Method in brief: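 HepG2 cells transiently transfected with cis-element-driven reporter transcription units, dosed for 24 hours. Reporter mRNA measured by RT-PCR, 6-FAM labelling, HpaI digestion and capillary electrophoresis. Bidirectional fitting against DMSO baseline.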

[7] = ATG_AP_2_CIS: Attagene CIS-FACTORIAL HepG2 Assay for human Activator Protein 2 (AP-2) (AID 2282932); conditions: HepG2 AP-2 cis-reporter, Attagene transcription factor profiling; actives raise or lower the signal
Method in brief: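 Multiplexed mRNA reporter assay in HepG2: cis-regulated units report endogenous factor activity after 24 h treatment. Fluorescence from capillary electrophoresis of RT-PCR products gives the signal, with DMSO as baseline.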

[8] = ATG_BRE_CIS: Attagene CIS-FACTORIAL HepG2 Assay for human Bone Morphogenetic Protein (BMP) Response Element (BRE) (AID 2282933); conditions: HepG2 BMP response element reporter, Attagene transcription factor profiling; actives raise or lower the signal
Method in brief: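 HepG2 cells transiently transfected with CIS reporter units (endogenous TF activity, BMP response element), dosed 24 h. Reporter mRNA quantified by RT-PCR, fluorescent labelling and capillary electrophoresis; bidirectional fit vs DMSO baseline.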

[9] = target: Retinoic acid receptor alpha (Homo sapiens) (UniProt P10276); test: ATG_DR5_RAR_CIS: Attagene CIS-FACTORIAL HepG2 Assay for human Retinoic Acid Receptor Alpha (RARE), DR5 submotif (AID 2282934); conditions: HepG2 Attagene cis-factorial RARE DR5 reporter, mRNA; actives raise or lower the signal;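 on AC50: reporter responds to endogenous RAR alpha beta and gamma in HepG2 not RARA alone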
Chain of Retinoic acid receptor alpha (Homo sapiens) (P10276 whole entry, looked up): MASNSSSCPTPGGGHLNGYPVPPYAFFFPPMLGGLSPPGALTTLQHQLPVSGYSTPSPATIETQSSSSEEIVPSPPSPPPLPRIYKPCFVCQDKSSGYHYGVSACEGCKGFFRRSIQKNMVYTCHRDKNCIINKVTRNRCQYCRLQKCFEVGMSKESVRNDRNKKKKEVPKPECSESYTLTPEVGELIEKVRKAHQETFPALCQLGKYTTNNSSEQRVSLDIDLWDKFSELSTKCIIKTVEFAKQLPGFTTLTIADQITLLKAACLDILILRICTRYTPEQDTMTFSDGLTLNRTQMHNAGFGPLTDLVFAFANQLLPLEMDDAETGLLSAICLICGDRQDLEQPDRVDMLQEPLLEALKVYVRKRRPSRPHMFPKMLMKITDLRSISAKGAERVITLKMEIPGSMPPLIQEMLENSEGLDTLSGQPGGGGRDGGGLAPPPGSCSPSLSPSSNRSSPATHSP
Method in brief: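 Read-out: DR5-driven reporter transcript measured by RT-PCR, 6-FAM primer extension, HpaI digest and capillary electrophoresis. Human HepG2 liver cells carry transiently transfected cis-element reporter constructs; dosing lasts 24 h. Gain or loss of signal fitted against DMSO baseline.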

[10] = target: Transcription factor E2F1 (Homo sapiens) (UniProt Q01094); test: ATG_E2F_CIS: Attagene CIS-FACTORIAL HepG2 Assay for human E2F Transcription Factor 1 (AID 2282935); conditions: HepG2 Attagene cis-reporter, E2F reporter RNA transcripts; actives raise or lower the signal
Chain of Transcription factor E2F1 (Homo sapiens) (Q01094 whole entry, looked up): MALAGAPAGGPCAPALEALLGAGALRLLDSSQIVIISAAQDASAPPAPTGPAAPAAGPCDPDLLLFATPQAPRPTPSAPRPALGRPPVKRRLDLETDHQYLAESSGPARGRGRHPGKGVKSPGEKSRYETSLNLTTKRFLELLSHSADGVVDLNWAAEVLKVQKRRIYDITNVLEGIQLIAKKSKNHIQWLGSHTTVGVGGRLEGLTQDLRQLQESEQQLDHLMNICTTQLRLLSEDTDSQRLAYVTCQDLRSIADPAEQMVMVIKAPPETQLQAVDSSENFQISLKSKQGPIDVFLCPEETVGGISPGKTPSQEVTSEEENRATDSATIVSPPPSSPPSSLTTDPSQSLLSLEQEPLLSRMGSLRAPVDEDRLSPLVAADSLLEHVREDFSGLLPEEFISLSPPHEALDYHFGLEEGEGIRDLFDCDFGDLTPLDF
Method in brief: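 Measures reporter transcript levels via RT-PCR with capillary electrophoresis detection in HepG2 cells harboring cis-regulated reporter units; 24 h post-dose; bidirectional curve fitting with DMSO as baseline.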

[11] = ATG_E_Box_CIS: Attagene CIS-FACTORIAL HepG2 Assay for human Enhancer Box (E-box) (AID 2282936); conditions: HepG2 E-box cis-reporter transcription, actives raise or lower the signal
Method in brief: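 First, HepG2 cells receive multiple cis-regulated reporter constructs by transient transfection. Next, chemicals are applied for 24 h. Finally, reporter mRNA is quantified via RT-PCR and capillary electrophoresis, with DMSO as baseline.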

[12] = ATG_M_61_CIS: Attagene CIS-FACTORIAL HepG2 Assay for M61 Transcription Factor (Internal Marker) (AID 2282937); conditions: HepG2 Attagene CIS-FACTORIAL M61 internal marker reporter; actives raise or lower the signal
Method in brief: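 HepG2 cells transiently transfected with multiplexed cis-promoter reporter units reporting endogenous transcription factor activity, measured 24 h after dosing. Reporter mRNA quantified by RT-PCR and capillary electrophoresis; bidirectional fit against DMSO baseline.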

[13] = ATG_EGR_CIS: Attagene CIS-FACTORIAL HepG2 Assay for human Early Growth Response 1 (EGR1) (AID 2282938); conditions: HepG2 Attagene CIS-FACTORIAL EGR reporter mRNA; actives raise or lower the signal
Method in brief: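 HepG2 cells transiently transfected with cis-element-driven multiplexed reporter units, dosed for 24 h. EGR1-element reporter mRNA quantified by RT-PCR, 6-FAM labelling, HpaI digestion and capillary electrophoresis; bidirectional fit versus DMSO.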

[14] = ATG_M_19_CIS: Attagene CIS-FACTORIAL HepG2 Assay for M19 Transcription Factor (Internal Marker) (AID 2282939); conditions: HepG2 Attagene CIS-FACTORIAL M19 internal marker reporter; actives raise or lower the signal
Method in brief: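 HepG2 cells transiently transfected with cis-regulated multiplexed reporter units, dosed 24 h. Reporter mRNA quantified by RT-PCR and capillary electrophoresis; internal background marker fitted bidirectionally versus DMSO.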

[15] = ATG_Ets_CIS: Attagene CIS-FACTORIAL HepG2 Assay for human Erythroblast Transformation Specific (ETS) (AID 2282941); conditions: HepG2 ETS cis-reporter transcription, actives raise or lower the signal
Method in brief: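 HepG2 cells transfected with multiple cis-regulated reporter units measuring endogenous ETS-driven transcription, 24 h after dosing. Reporter mRNA quantified by RT-PCR with capillary electrophoresis; bidirectional fit relative to DMSO.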

[16] = target: Hepatocyte nuclear factor 3-beta (Homo sapiens) (UniProt Q9Y261); test: ATG_FoxA2_CIS: Attagene CIS-FACTORIAL HepG2 Assay for human Forkhead box A2 (FOXA2) (AID 2282942); conditions: HepG2 cis-reporter transcription factor activity, 24 h; actives raise or lower the signal
Chain of Hepatocyte nuclear factor 3-beta (Homo sapiens) (Q9Y261 whole entry, looked up): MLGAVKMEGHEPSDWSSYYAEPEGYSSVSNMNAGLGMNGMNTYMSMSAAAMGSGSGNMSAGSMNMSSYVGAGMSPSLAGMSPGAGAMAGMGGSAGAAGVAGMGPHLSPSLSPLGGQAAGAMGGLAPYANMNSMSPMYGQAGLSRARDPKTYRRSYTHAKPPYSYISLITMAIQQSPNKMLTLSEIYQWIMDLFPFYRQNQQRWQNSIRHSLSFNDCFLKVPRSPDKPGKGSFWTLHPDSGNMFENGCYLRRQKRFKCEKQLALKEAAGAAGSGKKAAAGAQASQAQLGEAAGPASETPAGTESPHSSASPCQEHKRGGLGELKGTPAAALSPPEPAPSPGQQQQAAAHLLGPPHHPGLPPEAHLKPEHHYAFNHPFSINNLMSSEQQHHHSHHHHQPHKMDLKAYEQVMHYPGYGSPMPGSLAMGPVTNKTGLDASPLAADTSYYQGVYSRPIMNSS
Method in brief: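 HepG2 transiently transfected with a multiplexed cis-promoter reporter library read endogenous FOXA2 activity. After 24 h compound exposure, reporter mRNA was quantified by RT-PCR, HpaI digestion and capillary electrophoresis. Bidirectional fit against DMSO.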

[17] = ATG_FoxO_CIS: Attagene CIS-FACTORIAL HepG2 Assay for human Forkhead box O (FoxO) (AID 2282943); conditions: HepG2 Attagene cis-reporter, FoxO element, mRNA; actives raise or lower the signal
Method in brief: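 Read-out: fluorescence of 6-FAM-labelled reporter cDNA fragments resolved by capillary electrophoresis. Transiently transfected HepG2 cells were dosed for 24 h; activity fitted in both directions relative to DMSO controls.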

[18] = ATG_GATA_CIS: Attagene CIS-FACTORIAL HepG2 Assay for human GATA Binding Protein (AID 2282944); conditions: HepG2 GATA cis-element reporter, Attagene multiplex mRNA; actives raise or lower the signal
Method in brief: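 HepG2 cells transiently transfected with multiplexed cis-element reporter units measure endogenous GATA activity; after 24 h compound exposure, reporter mRNA quantified by RT-PCR and capillary electrophoresis. Changes fitted in both directions vs DMSO.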

[19] = ATG_GLI_CIS: Attagene CIS-FACTORIAL HepG2 Assay for human Zinc Finger Protein GLI1 (AID 2282945); conditions: HepG2, Attagene cis-factorial reporter mRNA, GLI element; actives raise or lower the signal
Method in brief: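 Transiently transfected HepG2 cells report endogenous transcription factor activity via cis-element-driven reporter units. After 24 h compound exposure, reporter mRNA was measured by RT-PCR with capillary electrophoresis; bidirectional fitting against DMSO baseline.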

Measured: AC50

Oc1c(Cl)cc(Cl)c(Cl)c1Cc1c(O)c(Cl)cc(Cl)c1Cl
inactive: [1] | [4] | [6] | [10] | [11] | [12] | [14] | [16] | [17] | [18] | [19]
active: [2] 0.561 µM | [3] 11.1 µM | [5] 5.86 µM | [7] 1.98 µM | [8] 5.37 µM | [9] 0.527 µM | [13] 11.1 µM | [15] 0.878 µM

CCCCCCC(C)Nc1ccc(Nc2ccccc2)cc1 (centres undefined)
active: [3] 21.8 µM | [4] 44.4 µM | [6] 28.9 µM | [8] 50.5 µM
inactive: [1] | [2] | [5] | [7] | [9] | [10] | [11] | [12] | [13] | [14] | [15] | [16] | [17] | [18] | [19]

CC1=CC[C@@]23C[C@@H]1C(C)(C)[C@@H]2CC[C@H]3C
active: [4] 165 µM | [17] 157 µM
inactive: [1] | [2] | [3] | [5] | [6] | [7] | [8] | [9] | [10] | [11] | [12] | [13] | [14] | [15] | [16] | [18] | [19]

C=C1C[C@]23C[C@@]1(O)CC[C@H]2[C@@]12C=C[C@H](O)[C@@](C)(C(=O)O1)[C@H]2[C@@H]3C(=O)O
inactive: [1] | [2] | [3] | [4] | [5] | [6] | [7] | [8] | [9] | [10] | [11] | [12] | [13] | [14] | [15] | [16] | [17] | [18] | [19]

CC(=O)CC(=O)Nc1ccc(C)cc1C
inactive: [1] | [2] | [3] | [4] | [5] | [6] | [7] | [8] | [9] | [10] | [11] | [12] | [13] | [14] | [15] | [16] | [17] | [18] | [19]

CCc1ccc(O)cc1
active: [5] 68.7 µM
inactive: [1] | [2] | [3] | [4] | [6] | [7] | [8] | [9] | [10] | [11] | [12] | [13] | [14] | [15] | [16] | [17] | [18] | [19]
